From the supplement of paper PMC3334620
In all, about 33,000 sequences were measured (“E-score (-0.5 to 0.5)”: median about -0.035, highest 2% from about 0.35 on). The full list was thinned out, with the highest values kept by preference.

Biological target: T1, Pdr3 (UniProt P33200)
T1 sequence: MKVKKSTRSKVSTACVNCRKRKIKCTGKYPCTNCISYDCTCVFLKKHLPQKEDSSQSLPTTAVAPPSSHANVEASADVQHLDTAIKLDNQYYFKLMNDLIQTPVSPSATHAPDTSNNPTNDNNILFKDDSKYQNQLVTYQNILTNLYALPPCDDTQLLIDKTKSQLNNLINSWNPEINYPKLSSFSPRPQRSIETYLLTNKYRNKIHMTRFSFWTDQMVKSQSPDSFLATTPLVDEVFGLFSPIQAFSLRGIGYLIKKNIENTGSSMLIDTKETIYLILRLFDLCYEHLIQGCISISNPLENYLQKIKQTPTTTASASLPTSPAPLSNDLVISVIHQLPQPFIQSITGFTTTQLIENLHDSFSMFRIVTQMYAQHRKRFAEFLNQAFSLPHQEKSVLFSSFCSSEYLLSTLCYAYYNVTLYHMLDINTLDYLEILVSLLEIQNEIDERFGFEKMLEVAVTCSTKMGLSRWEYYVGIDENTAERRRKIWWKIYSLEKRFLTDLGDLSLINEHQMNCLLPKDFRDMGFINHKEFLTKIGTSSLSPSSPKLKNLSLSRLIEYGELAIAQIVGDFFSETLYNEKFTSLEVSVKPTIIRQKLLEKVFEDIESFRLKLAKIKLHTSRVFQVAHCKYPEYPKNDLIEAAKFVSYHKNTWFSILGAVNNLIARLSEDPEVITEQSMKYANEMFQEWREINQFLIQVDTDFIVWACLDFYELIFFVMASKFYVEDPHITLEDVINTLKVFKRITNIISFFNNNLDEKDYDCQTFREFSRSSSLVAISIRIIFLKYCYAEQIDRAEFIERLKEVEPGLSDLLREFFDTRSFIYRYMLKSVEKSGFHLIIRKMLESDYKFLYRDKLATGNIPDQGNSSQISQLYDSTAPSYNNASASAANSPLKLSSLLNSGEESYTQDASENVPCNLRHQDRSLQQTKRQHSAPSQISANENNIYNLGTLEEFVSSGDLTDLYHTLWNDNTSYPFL
Test: PBM E-score (8-mer binding enrichment) (E-score (-0.5 to 0.5)); higher = stronger / more preferred TF binding
Details: protein concentration: 200 nM; construct: GST-full length
Summary of the method: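 Detection of bound protein used fluorescent anti-GST, with scans normalised by masliner. The proteins were GST-tagged yeast transcription factors applied at about 100-200 nM to universal all-10-mer Agilent arrays made double-stranded by primer extension. Each ungapped eight-base word, pooled with its reverse complement, was scored with an E-score from the Universal PBM Analysis Suite.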

Sequence	PBM E-score
AAACTGGC	-0.0559
ACGCGGTC	0.181
CCGATCCC	0.175
ATAGGAGA	-0.363
CGCATCAC	-0.0776
GCAACGGC	0.152
ATAGCGTC	-0.153
CTTACCAA	-0.108
GCTCCGGA	0.461
TAATGATA	0.132
GCGGAGAC	0.336
CCTCCGGC	0.32
GACGCGCA	0.0698
GACGGAAA	0.43
AAATATAT	0.19
GAGGAAAA	0.0256
ATGTCTCA	-0.0576
CCCTAATA	-0.113
CAGACGAA	0.199
TAGTCATA	-0.247
ATGTTCCC	0.153
ATTATCCG	0.388
CGGGAAAA	0.221
AATTTTAG	-0.194
CCATGGAA	0.156

Sequence	PBM E-score
AGCAGATC	-0.0743
AACCGCGG	0.457
TATGGCGA	-0.0751
CCGGGAGC	0.306
TACCGGCA	0.214
ACTTGCAG	-0.177
GAGCGGTA	0.0552
ATCAGCGC	0.207
CGAAATAG	0.0496
CAGTCTCG	-0.203
AAACTCTT	-0.264
AGATTCAG	-0.0749
GTGGGAAC	-0.0738
CGGACCCC	0.198
AGCATACC	-0.0406
GACCGGGA	0.304
CAGTTTCC	0.253
GTGGCCGA	0.107
GATTCCGC	0.455
CTTCGCCC	0.0168
GACCGGGC	0.0834
CATCCCCG	0.354
GGGGGAAC	-0.165
AGCACTTA	-0.102
AGGAACTA	0.0717

Sequence	PBM E-score
ACGCTCCG	0.315
TGCCGACA	0.123
GAAAAGGA	0.0166
CTCGCGCA	-0.029
CGATTGCG	0.202
AAACCAGT	-0.227
ATGGAACG	0.0401
GATCGGAA	0.424
CTCATTCC	0.356
ACGGGTCC	0.186
CCGGAAGG	0.421
CTTGGAGC	-0.207
CCCGCCAC	0.254
TGGAACCA	0.188
ATTACCGG	0.243
CGGAGCCC	0.208
CATCTACC	0.0434
TCACGGAA	0.464
AATCTTTC	0.13
CTCGTAGC	-0.167
ATATCCCA	0.229
CGGAACGC	0.466
ACGGCTAG	-0.152
ATCTCGGA	0.376
ATTACGGA	0.361

Sequence	PBM E-score
GGGAAACA	0.161
GATCCACC	-0.0343
CCGAGAAA	0.357
CGGAAGAA	0.378
CGGGATGC	0.311
CGCACGGA	0.413
GATCCGAA	0.365
GGGAAAAA	0.176
CATCCGGG	0.261
CATACGGA	0.359
CGATCTTC	0.0584
ACATCCGT	0.216
GAATCGGA	0.36
CATCCCGG	0.431
TCCGGGCA	0.346
CGGGCGGC	0.291
ACGGAACA	0.477
AAGCCCGT	-0.162
CTCGCCCA	-0.0292
AAGCGAAA	-0.0467
TAACGGAA	0.453
ATGATGGC	0.0224
GCCGGCGA	0.36
ACAGTTAC	-0.111
CCATTCAG	0.0183

Sequence	PBM E-score
AATGCCGA	0.219
GATCGCCC	0.00089
ACGGGACC	0.241
CCAGCCTA	-0.182
GCCGGAAC	0.476
ATCTAGAG	-0.177
CAGTGCTC	-0.213
TGTCGCAA	-0.0293
AGCCGGCT	0.315
GAAACGGC	0.202
AATCAACA	0.115
CGACCGAA	0.0221
AGCCGGCA	0.339
GGTCCGTA	0.293
CCCGGACG	0.223
AGTATGCC	-0.0201
TAAACGAA	-0.0987
GATGGAAC	0.06
CCGGGATA	0.388
ACGTTCCT	0.0124
CTTCAAAG	-0.275
GTCCGAAA	0.264
CTAGAAGC	-0.166
GCCATTAC	0.137
GCGGGTCC	0.243

Sequence	PBM E-score
ACTACGGG	0.118
ACCGCCCC	0.148
ATCGGAAA	0.407
CACCGGGG	0.0593
CTTCCGGC	0.398
CCGGACCG	0.378
CGCGGCAC	0.385
GATCCCGA	0.317
GGTAAAGA	-0.0497
GATCGGGC	0.142
AAGCGATC	0.0113
CCCGGCAC	0.154
CACGGATA	0.373
ACCAGAAA	-0.105
AGTGCCTC	-0.229
CGGAAGAG	0.365
CCCACCGG	0.248
GCGGATTA	0.204
CCGGCTTC	0.322
ATCTTCCG	0.376
ACCTCCGT	0.204
ATCGCGGG	0.186
AAGGAAGA	-0.2
TATCTTAA	-0.0962
GCGTTAGC	-0.213

Sequence	PBM E-score
AACCCGGT	0.258
AACGGCTC	0.0795
AGTTTGAT	0.0669
ACATCCCG	0.415
AACCCGGA	0.384
CTGGAAGC	-0.322
GCCACGTA	-0.208
AGTGGTTG	-0.00222
CCTTTCCA	-0.0113
GCCCGGTA	0.102
AGGGAATC	0.00236
CAGCGGCG	0.154
TGGAAACA	-0.184
ACGGAAGA	0.373
AACAACAC	0.0662
ACCTTCCT	-0.244
CGGCACAA	0.121
AAATAGGT	-0.15
GCCGGAGA	0.244
AGGAAGGC	-0.185
CAGGAGCG	-0.12
CAAGGAAC	0.161
CCTTCCTC	-0.201
TAAGGGTA	-0.262
ATTCCAGA	0.0594
